Several values for one entry are separate records, joined by “and”; a condition that tells them apart may be missing. Identical values can stand only once. Hit rate of the full screen: of about 34,000 compounds, about 290 (0.85%) showed an effect of 50% or more. What follows is part of a selection rich in strong results, with near analogues and random picks from the rest.
Test system: Plasmodium falciparum
Test: Plasmodium falciparum sporozoite viability assay
Assay type: functional, organism-based
Set-up: scale not given: in the data most compounds retested in dose-response had high values

Row | Compound | Percent Effect [%] | Percent Effect (10 mM as filed; unlikely as a test dose)
1 | NC(=O)c1cn[nH]c1C1CCCN1C(=O)c1ccccc1 (configuration not stated) | -3.133 | –
2 | COc1ncnc(N(C)C)c1NC(=O)c1cscc1C | -11.09 | –
3 | Cc1nccn1C1CCCN(C(=O)c2ccc(-n3cccn3)nc2)C1 (configuration not stated) | -4.8 | –
4 | CCCNC(=O)Cn1nc(C(C)C)c2cnn(C(C)(C)C)c2c1=O | -2.007 | –
5 | CC(C)n1cnc(-c2nc(C(=O)NC3CC3)c3ccccn23)c1 | 6.582 | –
6 | O=C(NCCc1cc(N2CCOCC2)nc(NC2CC2)n1)C1CCCO1 (configuration not stated) | 11.42 | –
7 | CSc1ccc(OCCN2CCNC(=O)CC2)cc1 | -10.56 | –
8 | CC(CCc1ccccc1)N1CCC(C(=O)Nc2cnccn2)CC1 (configuration not stated) | -2.997 | –
9 | CCN(CC)Cc1ccc(C(=O)N2CCCC2Cn2cccn2)o1 (configuration not stated) | -5.987 | –
10 | Cc1ccc(Nc2nccc(C3CN(C(C)C)C3)n2)nc1 | 10.21 | –
11 | COC(=O)CSCc1nc(-c2ccc(Cl)cc2)no1 | – | -107.5% and -111.6%
12 | c1ccc(OCCN2CCc3c(ncn3C3CC3)C2)cc1 | 1.314 | –
13 | O=C(O)CCNC(=O)N1CCc2c([nH]c3ccc(Cl)cc23)C1 | – | -34.22% and -28.29%
14 | Cn1ncc(NCc2cccc(F)c2)c(Cl)c1=O | 2.958 | –
15 | COCC(=O)N1CCOC(c2ccc(N(C)C)cn2)C1 (configuration not stated) | -1.133 | –
16 | COCCN(C(=O)c1ccccn1)c1nc2c(s1)CCc1c-2cnn1C | – | 80.83% and 57.64% and 71.31%
17 | Cc1cncc(NC(=O)c2ccc(CN3CC[C@H](O)C3)cc2)c1 | – | 88.45% and 79.14%
18 | COCCN(Cc1cccc(C#N)c1)Cc1nc(C)no1 | – | 48.82% and 52.01%
19 | CC(C)n1nc2c(cc1=O)CN(c1nc3ccccc3s1)CC2 | – | 66.67% and 52.43% and 41.91%

Row | Compound | Percent Effect [%] | Percent Effect (10 mM as filed; unlikely as a test dose)
20 | CN(C)C(=O)c1sc2ncccc2c1C1CNCCO1.Cl (configuration not stated) | -1.679 | –
21 | Cc1nc(C)n(CC2CCCN(Cc3ccccc3C#N)C2)n1 (configuration not stated) | 4.939 | –
22 | CN1CCc2nc3cc(C(=O)NCc4cccs4)ccc3c(=O)n2CC1 | 0.8687 | –
23 | CCn1c(C2CCN(C(=O)c3cc(CC(C)C)on3)CC2)nn(C)c1=O | – | -0.7877% and 5.537%
24 | CCn1c(C)nc2cc(NC(=O)CC3CCCCO3)ccc21 (configuration not stated) | – | 43.93% and 40.46% and 65.03%
25 | O=C(c1cccnn1)N1C[C@@H]2CC[C@H](Oc3cccc(F)c3)[C@@H]2C1 | -11.48 | –
26 | Cc1nnc2n1CCN(C(=O)c1cc(C)n(-c3cccnc3)c1C)C2 | – | -3.499% and -16.38% and -11.58%
27 | CN(CC1(CO)CCCC1)c1nc2c(c(=O)[nH]1)Cc1ccccc1OC2 | – | 63.62% and 42.71%
28 | O[C@H]1CN(c2nc(-c3ccccc3)no2)C[C@@H]1N1CCOCC1 | – | -27.06% and -32.72%
29 | CC(C)N1c2sc(-c3ccsc3)nc2CC1C(=O)NC1CC1 (configuration not stated) | – | 76.28% and 81.46%
30 | Cc1ccc(NC(=O)Cn2cc(I)cn2)cc1 | – | -17.48% and -21.7% and -14.78%
31 | Cc1cnn(CCC(=O)NS(=O)(=O)N2CCc3ccccc32)c1 | – | -13.26% and -21.53% and -23.4%
32 | CC(C)C(=O)N(C)CC(=O)Nc1ccc(Br)cn1 | 14 | –
33 | CC(C)c1n[nH]c(C(=O)NC(C)c2ccncc2)c1Br (configuration not stated) | – | 40.84% and 49.25% and 43.96%
34 | C[C@H]1C(=O)NC[C@H]2CN(Cc3cccc(F)c3)C[C@H]21.O=C(O)C(F)(F)F | -1.083 | –
35 | COc1ccc(CN2CCN(C(C)=O)CC3(CC(=O)N(C)C3)C2)cc1.O=C(O)C(F)(F)F (configuration not stated) | 6.785 | –
36 | Cl.O=C(NCC(F)F)c1cnc(C2CCCN2)cn1 (configuration not stated) | 6.016 | –
37 | c1ccc(Cc2nc(C3CC3)nn2-c2ccc3c(c2)OCCO3)nc1 | – | 32.69% and 40.6%
38 | COc1ccc2c(c1)[C@@H](CCNC(C)=O)CC(C)(C)O2 | 3.641 | –

Row | Compound | Percent Effect [%] | Percent Effect (10 mM as filed; unlikely as a test dose)
39 | COc1cc(NC(=O)c2ccc(F)cc2Cl)c(C(=O)N(C)C)cc1OC | -12.25 | –
40 | NC(=O)C1CCN(Cc2csc(-c3ncccn3)n2)CC1 | – | -22.27% and -16.43% and -15.46%
41 | O=C(Nc1cccnc1)[C@H]1C[C@H]2OCC[C@H]2N(C(=O)c2ccsc2)C1.O=C(O)C(F)(F)F | -9.732 | –
42 | COc1ccc(S(=O)(=O)N2C[C@@H]3CN(C)CCO[C@@H]3C2)cc1 | 1.798 | –
43 | O=S1(=O)CCC(N(Cc2nc(-c3ccccn3)no2)Cc2cccs2)C1 (configuration not stated) | 22.13 | –
44 | COc1cccc(OCC2CCCN(C(=O)c3cnc(C)nc3O)C2)c1 (configuration not stated) | -6.706 | –
45 | COc1cccc(-c2noc(C3CCN(CC4CCCCC4)C3)n2)c1.Cl (configuration not stated) | – | -10.94% and -15.38% and -3.133%
46 | Cc1ccc(-c2nnc(CN3CCc4cnc(C)nc4C3)o2)cc1 | – | 3.206% and -6.075% and -3.091%
47 | N#Cc1c(C2CCOC2)cc(-c2ccc(N3CCCCC3)cc2)nc1N (configuration not stated) | – | 29.44% and 63.96% and 52.39%
48 | Cc1cn2c(n1)C(CNCc1cccc3c1OCO3)CCC2 (configuration not stated) | 10.56 | –
49 | NC(=O)C1CN(c2ccc(Br)cn2)CCO1 (configuration not stated) | – | -39.17% and -33.44%
50 | Cc1cc(Cc2cccc(C(F)(F)F)c2)cc(C2CCCNC2)n1 (configuration not stated) | 4.537 | –
51 | CSc1cc2c(cc1NC(=O)NCCn1ccnc1)OCCO2 | – | 101.5% and 100.4% and 104.7%
52 | CC(C)c1n[nH]c(C(=O)Nc2ccccn2)c1Br | – | 107.3% and 96.92% and 105.3%
53 | CCc1ccc(C(=O)Nc2cccc(CN3CCCC3C(N)=O)c2)cc1 (configuration not stated) | -39.95 | –
54 | CC(=O)N1CC(c2ccnc(Nc3ccc(C)cn3)n2)C1 | – | 15.77% and 8.208% and 11.03%
55 | Cc1cc(C)n(CC2CCCCN2CCc2ccncc2)n1 (configuration not stated) | 5.224 | –
56 | CNC(=O)CN1CCCC12CCN(C(=O)c1ccccc1F)CC2.O=C(O)C(F)(F)F | -2.189 | –
57 | Cc1cc(NC(=O)CNC2CCc3nc(C(C)C)nn3C2)no1 (configuration not stated) | 3.617 | –

Source: ChEMBL document CHEMBL3988442, “University of Dundee, Small-Polar-MMV Screening Library” (2021)
